Inconclusive results are not listed. Activity calls are given as the source filed them. The call rests on the fitted dose curve; in most records, active means well fitted cell-killing curve with a large enough effect; inconclusive means small, poorly fitted or top-dose-only effect; inactive means flat fitted curve, though single readings scatter. Square brackets hold non-standard residues; d marks the D form. Peptide text beside a SMILES is read from it. ξ: configuration not given here. ξL = CC(C)CC(N)C(=O)O
On the % scale 0 is the no-effect control and ±100 the full control effect; potency means the concentration at half of the fitted maximal effect.

A short description of this test: SW1088 Cancer Cell Toxicity qHTS against the NCATS CANVASS Library (AID 1347350). Further: nearly all actives have a fitted effect of over 75% in size. The settings on record: SW1088 viability, CellTiter-Glo luminescence, 72 h; series mostly up to 38.3 µM; activity change, negative = cytotoxicity: at the top concentration. In short, it runs like this: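 1000 cells/well; 4 h settle; 11-pnt titration; 72 h, 37 degrees C, 5% CO2; CellTiter-Glo, 15min RT; luminescence read.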
On to `O[C@H]1C=C2[C@H]3CN(Cc4cc5c(cc43)OCO5)[C@H]2C[C@@H]1O`, for which the “activity change, negative = cytotoxicity” value is 4.89% (inactive).

Consider `CC[C@@H](c1cc(OC)c(OC)cc1OC)[C@H](C)[C@@H](/C(C)=C/c1cc(OC)c(OC)cc1OC)c1cc(OC)c(OC)cc1OC`, for which the Potency is 11.9 µM (active). On the same count and under the same terms, then `CC[C@@H](C)[C@H]1NC(=O)C(CC(C)C)NC(=O)[C@@H](CC(C)C)NC(=O)[C@H](Cc2c[nH]c3ccccc23)NC(=O)CNC(=O)[C@@H](CC(N)=O)NC1=O` (stereo partly drawn) (cyclo(GW[dL][ξL][dI][dN])), with 11.9 µM (active).

In the case of `CN1CCc2cc3c(c4c2C1(C)C(=O)c1cc(O)ccc1-4)OCO3` (stereo not given), the “activity change, negative = cytotoxicity” value was 1.96% (inactive). Same read-out and setting: the figure for `COc1cc2oc3ccccc3c(=O)c2cc1OC` is -8.5% [at 76 µM] (inactive). Take `COc1cc2ccc(=O)oc2c(O)c1O[C@@H]1O[C@H](CO)[C@@H](O)[C@H](O)[C@H]1O`: the “outcome” value is “inactive [at 22.9 µM]”.

Consider `CC[C@H]1[C@@H](C)[C@@H](c2cc(OC)c(OC)cc2OC)[C@H](C)[C@@H](c2cc(OC)c(OC)cc2OC)[C@@]12C=C(OC)C(=O)C=C2OC`, for which the Potency is 11.9 µM (active). For the compound `O=C1CCC(=O)N(O)CCCCCNC(=O)CCC(=O)N(O)CCCCCNC(=O)CCC(=O)N(O)CCCCCN1`, the “activity change, negative = cytotoxicity” value was -20.9% (inactive).

Turning to `CC1=C(C)C(=O)OC(C(C)C2(O)CCC3C4C5OC5C5(O)CC=CC(=O)C5(C)C4CCC32C)C1` (stereo not given), the compound was classed as inactive.

For `COc1cc(C2C3=C(Cc4cc5c(cc42)OCO5)C(=O)OC3)cc(OC)c1OC` (stereo not given), the “activity change, negative = cytotoxicity” value was -22.6% (inactive). Take `CO[C@@H]1[C@H](O)[C@@H](C)O[C@@H](OC[C@@H]2C(C)OC(=O)/C=C/[C@H](C)C(O[C@@H]3O[C@H](C)CC4(OC(=O)O[C@@H]4C)C3O)[C@@H](C)CC(C)C(=O)/C=C/[C@H]3OC23)[C@@H]1OC` (stereo not given in full): the outcome was inactive. For `COc1ccc([C@@H]2c3cc4c(cc3C(=O)[C@H](C)C2C)OCO4)cc1OC` (stereo not given in full), the “activity change, negative = cytotoxicity” value was -20.9% (inactive). `C/C(=C\[C@H](C)C(=O)C[C@H](O)CC1CC(=O)NC(=O)C1)[C@@H]1OC(=O)CCCC/C=C/[C@@H](O)C[C@@H]1C`: the “activity change, negative = cytotoxicity” value is -24% (inactive). Turning to `CC1=C[C@H]2[C@H]3C(=O)C(c4ccc(O)cc4)=C[C@@]3(c3ccc(O)cc3)[C@@H]1C(=O)[C@]2(C)O`, the “activity change, negative = cytotoxicity” value is -8.8% (inactive). In the case of `C=C1C(=O)O[C@H]2[C@H]1CCC(C)=C1CC[C@@](C)(O)[C@@H]12`, the Potency was 14.9 µM (active).

As for `C/C(=C\[C@H](C)C(=O)/C=C/CC1CC(=O)NC(=O)C1)[C@@H]1OC(=O)CCCC/C=C/[C@H](O)[C@@H](O)[C@@H]1C`, the “activity change, negative = cytotoxicity” value is 3.29% (inactive). The same measure, in the same setting: then `C[C@H](c1cnc(N)[nH]1)c1ccc(O)c2[nH]cc(-c3cnc(-c4c[nH]c5ccccc45)c(=O)[nH]3)c12`, with 1.17% (inactive).

With `CC[C@@H]1[C@H](C)[C@H](c2cc(OC)c(OC)cc2OC)[C@@H](C)[C@H](c2cc(OC)c(OC)cc2OC)[C@]12C=C(OC)C(=O)C=C2OC`, the Potency is 21.1 µM (active). Take `C/C1=C/[C@@H](C)[C@H](O)C/C=C/CC/C=C/C(=O)O[C@@H]1[C@H](C)C(=O)CCCC1CC(=O)NC(=O)C1`: the “activity change, negative = cytotoxicity” value was -4.06% (inactive). Turning to `C=C1C[C@H]2O[C@@H]3[C@@H]4[C@H](CC[C@@](C)(O)[C@@H]42)[C@H](C)COC3(C)[C@@H](OC(=O)CCCCCCC)CC1=O` (stereo not given in full), the Potency was 8.41 µM (active).

The values above are taken from PubChem BioAssay (NCATS).
